# High-throughput results from PubChem BioAssay.
# DAX1 inh-1: inhibitors of DAX1 repression of SF-1 activated StAR promoter; HEK293T StAR-luciferase reporter, SF-1/DAX-1 repression relief; inhibition, % at 6.8 µM; 1.1% of 370,000 active; AID 652010;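 active = inhibition above the mean over all tested compounds plus 3 SD, cut at about 3.6% in these data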;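 also: 0% = DAX-1 cells with DMSO and 100% = cells lacking DAX-1 with DMSO; higher inhibition means more luminescence from relief of DAX-1 repression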
# hcDAF-12 act: H. contortus DAF-12 activation, primary screen. HEK293 hcDAF-12 lit1-tk-luc reporter, luminescence; 0% DMSO, 100% Δ7-dafachronic acid. activation, % at 6.8 µM. 1.4% of 370,000 active;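 active = activation above the mean of all tested compounds plus 3 SD, cut at about 5.5% in these data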;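 also: 100% = response to 3 µM Δ7-dafachronic acid high control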
# NR1D1 modulator: modulators of human Rev-erb alpha DNA binding | P20393 | Rev-erbα–FITC-DNA binding, fluorescence polarization, 90 min | activity, % at 10 µM | 0.79% of 370,000 active | AID 1259318;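 active = activity above about 14%, limit read from the data; passing the limit was not always enough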;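 also: 0% = DMSO wells with 35 nM protein and 100% = DMSO wells with 750 nM protein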
# Target sequence (P20393 whole entry, looked up): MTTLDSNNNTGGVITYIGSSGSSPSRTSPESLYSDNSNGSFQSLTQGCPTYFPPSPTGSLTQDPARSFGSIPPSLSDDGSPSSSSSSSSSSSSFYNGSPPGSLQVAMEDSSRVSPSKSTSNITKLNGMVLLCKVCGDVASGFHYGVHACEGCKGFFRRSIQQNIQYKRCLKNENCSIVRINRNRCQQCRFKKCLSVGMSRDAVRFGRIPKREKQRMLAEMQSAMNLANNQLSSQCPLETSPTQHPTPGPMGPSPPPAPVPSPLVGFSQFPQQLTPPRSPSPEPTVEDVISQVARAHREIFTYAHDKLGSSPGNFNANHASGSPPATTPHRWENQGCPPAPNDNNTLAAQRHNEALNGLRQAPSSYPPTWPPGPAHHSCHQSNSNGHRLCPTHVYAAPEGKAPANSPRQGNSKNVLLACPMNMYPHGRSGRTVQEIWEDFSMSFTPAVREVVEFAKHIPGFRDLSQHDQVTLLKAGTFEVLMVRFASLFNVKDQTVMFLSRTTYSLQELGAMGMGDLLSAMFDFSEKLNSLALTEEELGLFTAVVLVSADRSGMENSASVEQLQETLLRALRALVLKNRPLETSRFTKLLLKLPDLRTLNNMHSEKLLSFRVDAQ
# ssDAF-12 act: activators of S. stercoralis DAF-12 nuclear receptor. HEK293 ssDAF-12/GRIP1 lit1-tk-luc reporter, luminescence; % of 3 µM dafachronic acid response. activation, % at 6.8 µM. 1% of 370,000 active;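 active = activation above the mean over all tested compounds plus 3 SD, cut at about 0.9% in these data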;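 also: 0% = DMSO-only wells and 100% = 3 µM delta7-dafachronic acid wells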
# hgDAF-12 ag: hgDAF-12 agonism, primary luciferase screen. HEK293 GAL4-hgDAF12 UAS-luciferase reporter, agonist luminescence; normalized to butyrate control. activation, % at 6.8 µM. 1.8% of 370,000 active;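 active = activation above a cutoff set at the mean of all screened compounds plus 3 SD, cut at about 10% in these data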;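 also: 0% = DMSO wells and 100% = sodium butyrate wells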
# DAX1 inh-2: inhibits human nuclear receptor DAX1; P51843; 0.99% of 340,000 active; HEK293 Gal4-DAX1 luciferase reporter, luminescence; inhibition, % at 6.75 µM;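 active = inhibition above the mean over all tested compounds plus 3 SD, cut at about 4.2% in these data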;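 also: 0% = DAX1-transfected cells with DMSO and 100% = empty-vector control cells with DMSO; inhibition shows as a rise in luminescence from relieved DAX1 repression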
# Rev-erbA confirm: confirmation of modulators of human Rev-erb alpha DNA binding; activation, % at 25 µM; shares compounds with NR1D1 modulator; Rev-erb alpha FITC-DNA binding, fluorescence polarization, 90 min; 61% of 3,000 active; AID 1259319;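 active = activation at or above a set limit, or at least 3 SD above the negative control mean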;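 also: 0% = 35 nM protein with DMSO and 100% = 750 nM protein high control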
# RORg counter: affects RORgamma DNA binding in a Rev-erb alpha counter-screen | shares compounds with NR1D1 modulator | purified RORgamma protein-FITC-DNA binding, fluorescence polarization | IC50, µM | 8% of 910 active | AID 1259320;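 active = Compounds whose fitted half-maximal concentration for disrupting protein-DNA binding is below 10 micromolar; the record names Rev-erb in its text, so the target is in doubt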
# An asterisk follows results filed as active; . = no result shown. The list is not random: actives were taken first. Their share in the collection is about 4.8%.
SMILES,DAX1 inh-1,hcDAF-12 act,NR1D1 modulator,ssDAF-12 act,hgDAF-12 ag,DAX1 inh-2,Rev-erbA confirm,others
Fc1ccc(-c2cc(-c3nnc4sc(-c5cccs5)nn34)[nH]n2)cc1,-2.0,-2.1,-10.8,-1.9,-1.1,.,.,
CCn1c2ccccc2c2nnc(NN)nc21,0.1,-0.7,3.9,-1.2,2.6,1.0,.,
COc1ccc(N2C(=O)c3cccc4cccc(c34)C2=O)cc1,0.1,-0.8,27.9*,-1.4,1.6,0.8,25.5*,
CCOC(=O)c1cc(-c2ccc3c(c2)OCO3)nc2onc(C)c12,-0.6,-0.4,33.2*,-1.4,-1.4,2.5,8.7,
O=C(COC(=O)c1ccc([N+](=O)[O-])s1)NCc1ccccc1,-0.3,1.2,-6.4,-1.2,-2.9,2.0,.,
O=C(NCc1ccco1)c1nn2c(C(F)(F)F)cc(-c3cccs3)nc2c1Br,-0.8,-2.0,-5.0,-0.9,-0.3,-0.6,.,
CC1(C)Cc2nc3sc4c(=O)n(CC(N)=O)cnc4c3cc2CO1,0.4,-0.3,-1.8,-0.5,2.8,0.3,.,
COC(=O)[C@]12C[C@H](CC(=O)NCCCN3CCCC3=O)C(=O)N(Cc3ccco3)C1=C[C@H](C(C)C)O[C@@H]2C1CC1,-1.1,0.0,-0.4,-2.1,-1.6,.,.,
c1ccc(N(c2ccccc2)c2nc(N3CCCC3)nc(-n3ccnc3)n2)cc1,-1.3,-0.8,37.4*,-0.6,1.4,2.3,57.5*,RORg counter=8.46*
O=C1c2c(Br)c(Br)c(Br)c(Br)c2C(=O)N1c1ccccn1,0.3,1.1,275.9*,0.1,-1.0,0.7,391.1*,RORg counter=>40
COC(=O)[C@]12C[C@H](CC(=O)NCCC(C)C)C(=O)N(CCC3=CCCCC3)C1=C[C@H](C1CCCC1)O[C@@H]2C,-1.2,2.9,5.7,-1.5,1.6,.,.,
COc1ccc(-n2c(COc3ccc(C)cc3)nnc2SCC(=O)c2ccc(-c3ccccc3)cc2)cc1,-0.5,-1.4,44.5*,-1.4,1.6,.,27.8*,
O=C(COc1ccccc1)Nc1nc2cc3c(cc2s1)OCCO3,2.0,4.1,76.0*,0.1,2.4,1.3,50.2*,RORg counter=>40
CN1CCN(c2cnn(-c3ccccc3)c(=O)c2Br)CC1,0.7,0.2,-2.9,-0.7,3.4,-0.4,.,
COc1cc(OC)cc(C(=O)OCc2cc3ccccc3[nH]c2=O)c1,0.4,0.6,56.9*,-0.8,-1.0,-0.1,50.3*,RORg counter=>40
CCOC(=O)CCSc1nc(-c2ccc3c(c2)OCO3)cc(C(F)(F)F)c1C#N,-0.3,4.4,20.6*,-1.3,1.8,-0.3,15.2,
CCN(c1cccc(C)c1)S(=O)(=O)c1cc2c3c(c1)CCC(=O)N3CCC2,-2.6,-1.5,53.1*,-1.5,-2.3,0.3,62.4*,RORg counter=>40
CCC(=O)N1CCCC(C)(C(=O)Nc2ccc3scnc3c2)C1 (stereo not drawn),0.8,3.2,18.8*,0.3,-1.7,.,3.2,
COC(=O)[C@]12C[C@H](CC(=O)NCc3cccc(C(F)(F)F)c3)C(=O)N(Cc3ccc4c(c3)OCO4)C1=C[C@H](C(C)C)O[C@@H]2C1CC1,0.1,-1.7,-5.4,-0.8,0.8,.,.,
N#CCC[C@@H]1CC[C@]2(CCCN(C(=O)c3ccco3)C2)O1,-0.9,-0.7,0.6,-1.2,3.0,.,.,
CCN1C(=O)/C(=C2/Sc3ccccc3N2CC)S/C1=N\c1ncn[nH]1,-2.8,-4.6,19.1*,-2.5,-5.5,-1.1,-4.0,
CC(=O)c1cccc(NC(=O)c2cc(-c3ccco3)on2)c1,0.2,-0.9,2.8,-1.0,4.0,0.7,.,
CC(C)CNC(=O)OCc1cn(Cc2c(F)cccc2F)nn1,-1.8,-2.1,6.6,-0.8,0.3,.,.,
Cc1ccc(NC(=O)CSc2nnc3ccccn23)c(Cl)c1,2.8,2.9,-6.9,0.6,8.3,4.0,.,
O=C(c1ccccc1)c1ccc(O)cc1O,-0.2,-0.3,9.1,-1.6,-0.3,3.2,.,
SMILES,DAX1 inh-1,hcDAF-12 act,NR1D1 modulator,ssDAF-12 act,hgDAF-12 ag,DAX1 inh-2,Rev-erbA confirm,others
O=C(NCC1CCCO1)c1nn2c(C(F)(F)F)cc(-c3cccs3)nc2c1Br (stereo not drawn),0.7,-1.7,26.2*,-1.2,-2.7,2.0,17.6*,
CC(C)N1CCc2c(sc(NC(=O)C(F)F)c2-c2nc3ccccc3s2)C1,.,0.3,3.2,-1.7,5.0,.,.,
O=C1/C(=C/c2cccc(F)c2)CSc2sccc21,-0.7,-2.0,-0.1,-1.6,-2.7,0.1,.,
CCOC(=O)c1c(NC(=O)C2Cc3ccccc3C(=O)O2)sc2c1CCCC2 (stereo not drawn),0.2,-0.1,35.0*,-0.8,-0.4,1.0,14.4*,
CC1CN(C(=O)N2c3ccccc3Sc3ccccc32)C(C)CC1=O (stereo not drawn),-1.0,-2.8,43.8*,-1.5,-2.8,2.2,60.4*,
COc1ccc(NC(=O)CCCn2cc([N+](=O)[O-])cn2)cc1,-0.2,-0.1,25.7*,-1.0,2.2,1.0,-0.4,
COc1ccc(-c2cc(C(=O)N(C3CCCCC3)C3CCCCC3)no2)cc1,-0.9,0.5,10.3,-0.9,-1.6,.,.,
COc1cc2c(cc1[N+](=O)[O-])-c1ccc([N+](=O)[O-])cc1C2,-2.0,0.0,89.6*,-1.3,-0.8,.,12.4*,
O=c1c(-c2cccnc2)nc2ccccc2n1C(c1ccccn1)c1nc2ccccc2[nH]1 (stereo not drawn),0.3,0.7,-1.9,-1.0,-0.6,.,.,
S=C(Nc1ccccc1)Nc1ccc(Br)cn1,-0.5,-2.5,-1.9,-1.1,0.9,-1.4,.,
O=c1oc2ccccc2n1CSc1nc2ccccc2s1,3.2,3.5,18.0*,0.1,10.6*,1.5,19.7*,
CCn1c2ccccc2c2cc(NC(=O)CSc3nnc(-c4cccc(Cl)c4)o3)ccc21,-0.1,-2.8,31.9*,-0.9,-1.8,-0.3,10.6,
CCOC(=O)c1csc(NC(=O)C2CCCN(S(=O)(=O)c3cccs3)C2)n1 (stereo not drawn),-1.1,-3.6,-6.5,-2.1,0.7,.,.,
